PubChem BioAssay AID1159580 (chemical genetic matrix, 2015)
The campaign covered roughly 5,500 compounds. About 2,000 (36%) were called active. Roughly 18% stayed inconclusive and do not appear here. Rule as the data show it: active = normalized growth mostly below about 0.91 (no sharp cut-off); inconclusive = no clear call, values can overlap the other calls; inactive = mostly above about 0.92. This is one part of the list.

Assay: chemical genetic growth profiling, strain panel (AID 1159580);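 also: tested at 20 µM; growth read once vehicle control cultures reached saturation at 30 °C; 1 = growth at the plate median or of vehicle wells; lower values mean less growth of the strain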
Conditions: S. cerevisiae deletion strains, growth OD
[1] = locus YAL040C, strain CLN3, active compounds read low
[2] = locus YER002W, strain NOP16, active compounds read low
[3] = locus YMR263W, strain SAP30, active compounds read low
[4] = locus YNL153C, strain GIM3, active compounds read low
[5] = locus YNL175C, strain NOP13, active compounds read low
[6] = locus YNL197C, strain WHI3, active compounds read low
[7] = locus YNL224C, strain SQS1, active compounds read low
[8] = locus YOR083W, strain WHI5 (second series), active compounds read low
[9] = locus YPL241C, strain CIN2, active compounds read low
[10] = locus YHR030C, strain SLT2, active compounds read low
[11] = locus YHR079C, strain IRE1, active compounds read low
[12] = locus YJL095W, strain BCK1, active compounds read low
[13] = locus YJR066W, strain TOR1, active compounds read low
[14] = locus YLR113W, strain HOG1, active compounds read low
[15] = locus YNL183C, strain NPR1, active compounds read low
[16] = locus YOR231W, strain MKK1, active compounds read low
[17] = locus YPL256C, strain CLN2, active compounds read low

Measured: normalized growth

N[C@H](C(=O)O)[C@H]1C[C@@H]1C(=O)O
inactive: [1] 1.11 | locus YCL061C, strain MRC1 (second series), active compounds read low 1.01 | locus YDR363W, strain ESC2, active compounds read low 1.03 | [2] 1.01 | locus YGR078C, strain PAC10, active compounds read low 1.02 | [3] 1.01 | [4] 1.02 | [5] 1 | [6] 1.06 | [7] 0.996 | [8] 1.03 | [9] 1.01

C[N+](C)(C)C[C@H](O)CC(=O)[O-]
inactive: [10] 0.972 | [11] 0.984 | [12] 1.02 | [13] 0.923 | [14] 1.01 | [15] 0.923 | [16] 0.962 | [17] 0.961

NCCc1ccc(S(=O)(=O)F)cc1
inactive: locus YAL013W, strain DEP1, active compounds read low 1 | [1] 1.01 | [2] 1.02 | [3] 1 | [4] 1.03 | [5] 1 | [6] 1.04 | [7] 1 | locus YNL322C, strain KRE1, active compounds read low 1.01 | [8] 0.997 | locus YPL055C, strain LGE1, active compounds read low 1.02 | [9] 1.01

CCCCCCCCCCCCCCCCC(C(=O)O)C(O)(CC(=O)O)C(=O)O (configuration not stated)
inactive: [17] 0.863
active: [10] 0.501 | [11] 0.804 | [12] 0.581 | [13] 0.566 | [14] 0.48 | [15] 0.648 | [16] 0.836

CCCCC[C@H](CC(=O)O)C(=O)O
inactive: [10] 1.04 | [11] 1.03 | [12] 1.04 | [13] 1.03 | [14] 0.945 | [15] 0.989 | [16] 1.05 | [17] 1.02

O=C(O)CC(O)(CC(=O)O)C(=O)O
inactive: locus YAL021C, strain ccr4, active compounds read low 1 | locus YAL026C, strain drs2, active compounds read low 1.01 | locus YAL030W, strain snc1, active compounds read low 1 | locus YBL061C, strain skt5, active compounds read low 1.01 | locus YBR009C, strain hhf1, active compounds read low 1 | locus YBR023C, strain chs3, active compounds read low 1.01 | locus YBR171W, strain sec66, active compounds read low 1.01 | locus YBR231C, strain swc5, active compounds read low 1.01 | locus YBR279W, strain paf1, active compounds read low 1 | locus YCL011C, strain gbp2, active compounds read low 1.01 | locus YCL016C, strain dcc1, active compounds read low 0.997 | locus YCL069W, strain vba3, active compounds read low 1.01 | locus YCR088W, strain abp1, active compounds read low 1.02 | locus YDL005C, strain med2, active compounds read low 1.01 | locus YDL040C, strain nat1, active compounds read low 1.01 | locus YDR001C, strain nth1, active compounds read low 0.998 | locus YDR069C, strain doa4, active compounds read low 1.03 | locus YDR137W, strain rgp1, active compounds read low 1 | locus YDR159W, strain sac3, active compounds read low 1 | locus YDR195W, strain ref2 1.05 | locus YDR297W, strain sur2, active compounds read low 0.994 | locus YDR334W, strain swr1, active compounds read low 1 | locus YDR335W, strain msn5, active compounds read low 1.01 | locus YDR392W, strain spt3, active compounds read low 0.966 | locus YEL003W, strain gim4, active compounds read low 0.998 | locus YEL037C, strain rad23, active compounds read low 1.01 | locus YEL061C, strain CIN8 (second series), active compounds read low 1 | locus YER015W, strain faa2, active compounds read low 1.02 | locus YER016W, strain bim1, active compounds read low 1.01 | locus YER111C, strain swi4, active compounds read low 1.01 | locus YER155C, strain BEM2 (second series), active compounds read low 1.05 | locus YFR010W, strain ubp6, active compounds read low 1.02 | locus YGL167C, strain pmr1, active compounds read low 1.01 | locus YGL173C, strain kem1, active compounds read low 0.999 | locus YGL227W, strain vid30, active compounds read low 1.01 | locus YGL240W, strain doc1, active compounds read low 1.02 | locus YGL253W, strain hxk2, active compounds read low 0.997 | locus YHR013C, strain ard1, active compounds read low 1 | locus YHR027C, strain rpn1, active compounds read low 1.01 | [10] 0.979 | [11] 0.995 | locus YHR142W, strain chs7, active compounds read low 0.993 | locus YJL092W, strain hpr5, active compounds read low 1.01 | locus YJL095W, strain BCK1 (second series), active compounds read low 1.02 | [12] 1.02 | locus YJL115W, strain asf1, active compounds read low 1.03 | locus YJL129C, strain trk1, active compounds read low 1.03 | locus YJL154C, strain vps35, active compounds read low 1.01 | locus YJL164C, strain tpk1, active compounds read low 1 | locus YJL166W, strain qcr8, active compounds read low 1.03 | locus YJL187C, strain SWE1, active compounds read low 1.01 | [13] 0.953 | locus YKL160W, strain elf1, active compounds read low 1.01 | locus YKR026C, strain gcn3, active compounds read low 1.01 | locus YKR091W, strain srl3, active compounds read low 1.01 | locus YLL001W, strain dnm1, active compounds read low 1.01 | locus YLL026W, active compounds read low 0.999 | locus YLL041C, strain sdh2, active compounds read low 1.01 | locus YLR027C, strain aat2, active compounds read low 1 | [14] 1.02 | locus YLR221C, strain rsa3, active compounds read low 0.988 | locus YLR258W, strain gsy2, active compounds read low 1.01 | locus YLR262C, strain YPT6 (second series), active compounds read low 1.02 | locus YLR320W, strain mms22, active compounds read low 0.998 | locus YLR342W, strain FKS1, active compounds read low 1.02 | locus YLR357W, strain rsc2, active compounds read low 1 | locus YLR370C, strain arc18, active compounds read low 0.982 | locus YLR384C, strain iki3, active compounds read low 1.01 | locus YML120C, strain ndi1, active compounds read low 1.01 | locus YMR058W, strain fet3, active compounds read low 1.01 | locus YMR125W, strain sto1, active compounds read low 1.02 | locus YMR129W, active compounds read low 1.01 | locus YMR205C, strain PFK2, active compounds read low 1.01 | locus YMR231W, strain pep5, active compounds read low 1.01 | locus YNL071W, strain lat1, active compounds read low 1 | [15] 0.98 | locus YNL209W, strain ssb2, active compounds read low 0.998 | locus YNL248C, strain rpa49, active compounds read low 1.01 | locus YNL322C, strain KRE1 (second series), active compounds read low 1 | locus YNR049C, strain mso1, active compounds read low 1 | locus YOR001W, strain rrp6, active compounds read low 1.04 | locus YOR070C, strain gyp1, active compounds read low 1.01 | locus YOR080W, strain dia2, active compounds read low 1.02 | locus YOR083W, strain WHI5, active compounds read low 1.02 | locus YOR106W, strain vam3, active compounds read low 1.02 | [16] 0.985 | locus YOR265W, strain rbl2, active compounds read low 1.01 | locus YOR270C, strain vph1, active compounds read low 0.988 | locus YOR290C, strain snf2, active compounds read low 0.99 | locus YPL051W, strain arl3, active compounds read low 1.01 | locus YPL078C, strain atp4, active compounds read low 1.03 | locus YPL106C, strain sse1, active compounds read low 1.01 | locus YPL240C, strain hsp82, active compounds read low 1 | [17] 0.968
